Screening data from PubChem.
PGC1a acetyl inh – inhibitors of PGC1a acetylation signal, primary screen, cell-based, U2OS, AlphaScreen, inhibitor mode. AlphaScreen anti-acetyl-lysine; with virally co-expressed GCN5 acetyltransferase. inhibition, % at 15.6 µM. 350,000 compounds, 0.17% hits;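 active = every replicate shows inhibition of at least 40%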;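 note: 0% = neutral control wells and 100% = positive control wells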
Rce1 inhib – yeast Rce1p protease inhibitors, primary screen, biochemical, fluorescence, cell-free homogeneous; calls only; yeast membranes, quenched prenylated peptide cleavage fluorescence; 290,000 compounds, 0.27% hits; AID 2563, 2010; CAAX prenyl protease 2 (Saccharomyces cerevisiae (strain ATCC 204508 / S288c)), Q03530;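 active = fall in fluorescence gain of 50% or more versus controls, with final raw signal at or below 3038400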;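 note: plate controls were neutral control wells for no effect and wells lacking membranes for full effect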
Target sequence (Q03530 whole entry, looked up): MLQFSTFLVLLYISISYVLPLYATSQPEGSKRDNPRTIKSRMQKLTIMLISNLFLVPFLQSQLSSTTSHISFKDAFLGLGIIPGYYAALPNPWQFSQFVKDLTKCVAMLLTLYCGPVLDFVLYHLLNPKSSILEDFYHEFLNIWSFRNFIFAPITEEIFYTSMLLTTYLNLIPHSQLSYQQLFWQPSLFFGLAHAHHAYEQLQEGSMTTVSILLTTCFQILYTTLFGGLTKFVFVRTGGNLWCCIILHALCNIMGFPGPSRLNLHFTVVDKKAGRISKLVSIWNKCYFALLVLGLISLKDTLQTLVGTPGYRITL
AI-2 QS mod – Vibrio harveyi AI-2 quorum sensing modulators, primary screen, JMH597 strain, luminescence/OD600 ratio. activity change, % at 7.5 µM. 300,000 compounds, 0.4% hits. Vibrio harveyi JMH597 AI-2 luminescence/OD600 ratio, 9 h; stronger effect = lower value; strain lacks LuxN and CqsS sensors; 0 = neutral-control median; in the data active = activity change below about -75%, passing the limit was not always enough;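 note: luminescence divided by OD600 gain over 9 h not by final OD600 alone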
Statin myotox sup – suppressors of statin myotoxicity in C2C12 myotubes, primary screen, cell-based, single point, plate reader | 330,000 compounds, 0.78% hits | rescue of ATP level, % at 7.49 µM | C2C12 myotubes + simvastatin, ATP luminescence, 48 h; scaled: DMSO 0, geranylgeraniol control 100;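 active = mean ATP rescue above about 67%, or every replicate alone reaching that limit, limit read from the data, passing the limit was not always enough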;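 note: myotubes were challenged with 10 µM simvastatin during compound exposure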
HIF activator – HIF pathway transcriptional activators, primary screen, cell-based, U2OS HRE-luciferase, luminescence | 300,000 compounds, 0.32% hits | AID 1910, 2009 | U2OS HRE-luciferase reporter; normalized: DMSO 0%, desferrioxamine 100% | activation, % at 7.5 µM (by protocol);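 active = mean activation of at least 10% of the iron chelator positive control signal, with at least half of replicates also reaching 10%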
An asterisk follows results filed as active; i = inactive; . = no result shown; + = active, no number; ! = not confirmed by another sample. Shown are actives, neighbours in structure and some others; about 1.3% of the full set was active somewhere.

SMILES	PGC1a acetyl inh	Rce1 inhib	AI-2 QS mod	Statin myotox sup	HIF activator
O=C1/C(=C\c2ccc3c(c2)OCO3)CCC/C1=C/c1ccc2c(c1)OCO2	6	i	42	.	0
CCOC(=O)c1oc2cccc(O)c2c1C	2	i	20	-16	5
CCCc1cn(CC[C@H]2CC[C@@H](NC(=O)C3CCC3)[C@H](CO)O2)nn1	2	.	.	-1	.
C/C=C/c1ccc2c(c1)O[C@@H](CN(C)C(=O)Nc1ccc(C(F)(F)F)cc1)[C@H](C)CN([C@@H](C)CO)S2(=O)=O	-18	.	.	-1	.
Cc1noc(C)c1NC(=O)Nc1cccc2c1O[C@H](CN(C)S(C)(=O)=O)[C@H](C)CN([C@@H](C)CO)C2=O	5	.	.	.	.
C[C@@H]1CN([C@@H](C)CO)C(=O)Cc2cc(NC(=O)Nc3ccc4c(c3)OCO4)ccc2O[C@H]1CN(C)C(=O)NC1CCCCC1	6	.	.	-27	.
CCOC(=O)c1cc2cc(CC(=O)c3ccc(OCC)cc3O)ccc2o1	8	i	16	97*	-10
C[C@@H]1CN([C@H](C)CO)C(=O)c2cc(-c3ccccc3)cnc2O[C@@H]1CN(C)C(=O)Cc1ccccn1	-9	.	.	-11	.
CC(C)C(=O)Nc1ccc2c(c1)nc(CCN1CCCCC1)n2C	-3	i	5	-4	-1
CCOc1ccc(S(=O)(=O)c2c[nH]c3ccccc3c2=O)cc1	.	i	-85*	11	1
COc1ccc2c3c(n(C)c2c1)[C@@H](CO)NCC31CCN(S(=O)(=O)c2ccc(C)cc2)CC1	-10	.	.	.	.
C[C@@H]1CCCCO[C@@H](CN(C)CC2CCCCC2)[C@H](C)CN([C@H](C)CO)C(=O)c2cc(NS(=O)(=O)c3cn(C)cn3)ccc2O1	.	.	.	38	.
CCOC(=O)c1c(C)oc2ccc(OCC(=O)C(C)(C)C)cc12	1	i	12	144*	0
COc1cccc(/C=N\NC(=O)c2cc(OCC(F)(F)F)ccc2OCC(F)(F)F)c1	0	i	19	124*	.
CSc1ccccc1C(=O)Nc1ccc2c(c1)CCC2	-3	i	21	-18	3
O=C1CC(c2ccccc2)CC(O)=C1C=NCC1CCCO1 (configuration not stated)	-6	i	17	.	1
CCC(=O)N1[C@@H]2Cn3c(ccc(-c4cccnc4)c3=O)[C@H]1[C@@H](C(=O)N1CCc3ccccc3C1)[C@@H]2CO	.	.	.	-18	.
CO[C@@H]1CN(C)C(=O)c2ccc(NS(=O)(=O)c3ccc(Oc4ccccc4)cc3)cc2OC[C@@H](C)NC[C@@H]1C	2	.	.	-6	.
COc1ccc2c3c(n(C)c2c1)[C@H](CO)N(CC1CC1)CC31CN(C(=O)Nc2c(C)noc2C)C1	5	.	.	.	.
COc1cccc(-c2ccc3c(c2)[C@@H]2[C@@H](CCN2C(=O)c2ccc(F)cc2)[C@H](CO)N3)c1	6	.	.	-6	.
COc1ccccc1-c1nnc(N)s1	.	+	2	.	-1
CC(=O)Nc1ccc(/C(C)=N/NS(=O)(=O)c2ccc(C)cc2)cc1	-5	i	14	-3	0
Cc1ccc(CSCC(=O)N2CCOCC2)cc1	11	i	-16	104*	0
O=C(Nc1cccc2ccccc12)c1ccc(OC(=S)N2CCOCC2)cc1	-1	+	7	-35	.
O=C(C[C@@H]1C=C[C@@H](NC(=O)Nc2cc(F)ccc2F)[C@@H](CO)O1)NCc1ccc2c(c1)OCO2	8	.	.	-5	.
SMILES	PGC1a acetyl inh	Rce1 inhib	AI-2 QS mod	Statin myotox sup	HIF activator
Cc1sc(NC(=O)c2ccco2)c(CN2CCN(Cc3ccccc3)CC2)c1C	-11	i	23	-29	0
O=C(COc1ccccc1)Nc1nnc(-c2ccc(Cl)s2)o1	-15	i	-87*	1	0
O=C(Nc1ccc(F)cc1)N[C@H]1CC[C@@H](CCNS(=O)(=O)c2ccccc2F)O[C@@H]1CO	-14	.	.	-10	.
Cn1c(CN2CCCC2)nc2cc(NC(=O)COc3ccc(Cl)cc3)ccc21	52*	i	4	-5	0
CCC(C(=O)OCC(=O)Nc1ccc(SC(F)F)cc1)c1ccccc1 (configuration not stated)	.	i	-89*	-13	0
Cc1ccc(NC(=O)COc2ccc(/C=C3/SC(=Nc4ccccc4)N(Cc4cccnc4)C3=O)cc2)cc1	-1	i	12	80*	0
CC(C)CN(C(=O)CSc1nc2ccccc2[nH]1)c1c(N)n(Cc2ccccc2)c(=O)[nH]c1=O	-5	.	.	3	.
C/C(CC1(O)C(=O)Nc2ccccc21)=N\O (configuration not stated)	.	+	-1	-1	0
C=CCNc1nc(-c2ccccn2)nnc1-c1ccccc1	-44	i	4	.	110*
Cc1sc(NC(=O)c2ccco2)c(CN2CCC(C)CC2)c1C	-28	i	8	12	51*
O=C(Nc1ccc(N2CCOCC2)c(Cl)c1)c1cccnc1	-1	i	4	92*	2
Cc1cccn2c(=O)c3cc(C#N)c(=N)n(CCN4CCOCC4)c3nc12	3	i	14	104*	0
COc1ccc(NC(=O)Nc2cccc3c2O[C@@H](CN(C)C(=O)Nc2cccc4ccccc24)[C@H](C)CN([C@H](C)CO)C3=O)cc1	-3	.	.	98*	.
COc1ccc2c3c([nH]c2c1)[C@H](CO)N(C(=O)c1ccc(F)cc1)CC31CN(S(=O)(=O)c2cccs2)C1	-4	.	.	.	.
C[C@@H]1CN([C@@H](C)CO)C(=O)c2cc(NC(=O)CCC(F)(F)F)ccc2O[C@@H](C)CCCCO[C@H]1CN(C)C(=O)Cc1ccccc1	-8	.	.	-7	.
CO[C@@H]1CN(C)C(=O)c2cc(NS(C)(=O)=O)ccc2OC[C@H](C)N(Cc2ccccn2)C[C@H]1C	-21	.	.	10	.
CCC(=O)N[C@H]1CC[C@H](CC(=O)NCc2ccccc2OC)O[C@H]1CO	1	.	.	-2	.
CCCNC(=O)[C@H]1[C@H](CO)[C@H]2Cn3c(cccc3=O)[C@@H]1N2C(=O)Nc1cc(F)ccc1F	.	.	.	8	.
COc1ccc(N(CC(=O)Nc2ccc(OC)c(OC)c2)S(=O)(=O)c2ccccc2)cc1Cl	-19	i	6	15	-1
Cc1ccc(S(=O)(=O)Nc2ccc3c(c2)CC(=O)N([C@H](C)CO)C[C@H](C)[C@@H](CN(C)Cc2ccc(C(=O)O)cc2)O3)cc1	6	.	.	.	.
